Assay outcomes: PubChem BioAssay, National Center for Advancing Translational Sciences (NCATS)
In the library only some 21% were active in any assay of this set; here they are far more common.
Pf growth 48h: inhibits P. falciparum growth in the first generation, 48 h; Potency, µM (series often up to 28.7 µM), for the others: at the highest dose activity change, negative = inhibition, hits mostly inhibitors; actives 5.9% (n = 310,000); P. falciparum luciferase growth in erythrocytes, 48 h; note: potency is the fitted concentration of half-maximal effect; % is set by controls: 0 for no effect and ±100 for the full control effect
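Here the parasites carry a stable luciferase gene and grow inside erythrocytes in Albumax-based RPMI medium with compound for one erythrocytic cycle. Activity is scored as loss of luminescent signal.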
Shiga inhibitor: Shiga toxin inhibition | Vero cells, Shiga toxin protein synthesis inhibition reporter | inhibition, % at 38.7 µM | actives 9.2% (n = 290,000); in the data active = inhibition mostly above about 28%, no sharp cut-off; inactive = mostly below about 43%; note: 0% is about no effect
Cycloheximide cs: affects cycloheximide protein synthesis inhibition readout, counter-screen | max response, % | actives 12% (n = 300,000) | cell reporter, cycloheximide protein synthesis inhibition counterscreen; in the data active = max response mostly above about 13%, no sharp cut-off; inactive = mostly below about 14%; note: read at 38.3 µM for the half of the compounds with a filed dose; 0% is about no effect
NS1 inh: influenza NS1 inhibition. Potency, µM (highest dose often 46.1 µM), inactives show at the top dose activity, positive = more growth. actives 0.4% (n = 270,000); calls by dose curve; note: potency is the fitted concentration of half-maximal effect; actives are rising curves; nearly all actives have a fitted effect of over 50% in size
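In this qHTS, NS1 from influenza A is expressed in budding yeast, where it slows growth. Cells are switched from glucose to 2% galactose medium (pH 6.0, -URA), treated with compound, and growth recovery is read at OD600.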
Pf growth 96h: inhibits malaria parasite growth, 96 h. P. falciparum luciferase reporter growth, 96 h. Potency, µM (series often up to 28.7 µM), inactives show at the highest dose activity change, negative = inhibition, most hits filed as inhibitors. actives 6.9% (n = 320,000). AID 504834; note: potency is the fitted concentration of half-maximal effect; % is set by controls: 0 for no effect and ±100 for the full control effect
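P. falciparum expressing integrated firefly luciferase, in erythrocytes at 2% hematocrit, 0.05% parasitemia, incubated with compounds 96 h at 37 C, 5% CO2. Growth inhibition read as loss of luminescence; two-generation exposure targets delayed-death apicoplast inhibitors.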
Numbers without * were called inactive; i = inactive; ? = inconclusive; . = no result given; ! = a repeat was not active; [ ] = dose if it differs, or a comment. Unless noted, calls come from the whole dose curve; as a rule, active = well fitted inhibition curve with a large enough effect; inconclusive = small, poorly fitted or top-dose-only effect, or another doubt; inactive = no such curve, though single readings can be large or run the other way.

SMILES | Pf growth 48h | Shiga inhibitor | Cycloheximide cs | NS1 inh | Pf growth 96h
Cc1cccc(C(=O)O[C@@H]2[C@H](Cc3ccccc3)NS(=O)(=O)[C@H]3C[C@@H]4C=C[C@]23O4)c1 | ? | . | . | . | 9.3µM*
Nc1c(Cl)ncnc1N/N=C/c1ccc(O)cc1 | 72% | 47* | 26* | -6% | 74%
Cc1ccccc1Cn1cc(NC(=O)c2cc(-c3ccco3)on2)cn1 | 18% | 61* | 19 | . | -13%
COc1ccc(S(=O)(=O)N2c3cc(Cl)ccc3Oc3nc4ccccc4nc32)cc1 | 30% | 50* | 17 | 13% | 32%
COc1ccc(C(CNC(=O)c2cc(S(=O)(=O)N3CCCC3)ccc2Cl)N2CCCC2)cc1 (stereo not given) | ? | . | . | . | 9.3µM*
O=C1CC(c2cccs2)c2cc3c(cc2N1)OCCO3 (stereo not given) | ? | -3 | -1 | -15% | .
O=C(CSc1nnc(COc2ccccc2)n1-c1ccccc1)c1cccs1 | -20% | 67 | 34* | -50% | ?
N#C/C(=C\c1c[nH]c2ccccc12)C(N)=O | 28% | 27 | 9.0* | -8% | 20%
O=C(O/N=C1/CCCc2occc21)c1ccccc1 | 31% | 54* | 26* | -46% | ?
COc1ccccc1OCC(=O)Nc1cccc(C(=O)N2CCOCC2)c1 | 19% | -10 | 5 | -7% | .
O=C(Nc1cccc(O)c1)c1cc(-c2ccc3c(c2)OCO3)on1 | -23% | -2 | 3 | -22% | ?
CN(C)c1nc(N)nc(CSc2nc3cc(Cl)ccc3o2)n1 | 57% | -2 | 13 | 3% | .
Cc1ccc(C(=O)NCc2nnc(SCC(=O)NC(C)c3ccccc3)n2C)cc1 (stereo not given) | 8% | -14 | 3 | 1% | -1%
COc1ccc(NC(=O)CCCCCn2nnc3ccccc3c2=O)cc1 | -22% | -1 | -2 | -6% | -17%
Fc1ccc(NC(=S)Nc2cccc3cnccc23)cc1 | ? | 32 | 17* | . | ?
Cc1cc(-c2cccc([N+](=O)[O-])c2)nc2ccccc12 | 50% | -1 | 12 | -12% | i
Cc1c(CN2CCc3c([nH]c4ccccc34)C2C2CCCCC2)cnn1C (stereo not given) | ? | -4 | 1 | 2% | 5.9µM*
CCOC(=O)N1CCN(C(=O)Nc2sc3nc4n(c(=O)c3c2C)CCC(C)CC4)CC1 (stereo not given) | 12µM* | 18 | -3 | 5% | 13µM*
CN1C(=O)NC(=O)C2(Cc3ccccc3N3CCOCC32)C1=O (stereo not given) | 2% | 28 | -2 | -2% | ?
CC(C)n1cnc2c(N(C)c3ccccc3)nc(N(CCN(C)C)Cc3ccccc3)nc21 | 4.7µM* | -8 | -9 | -15% | 0.93µM*
O=C(CSCc1c(Cl)cccc1Cl)NCC1CCCO1 (stereo not given) | 40% | 12 | 2 | -14% | 79%
O=C(c1ccc2oc(CCc3ccccc3)nc2c1)N1CCC(O)CC1 | 153% | 75* | 52* | -7% | 4%
CCc1cc(CNC(=O)c2cc(COc3ccc(C)nc3)on2)on1 | -2% | 59* | 44* | -9% | -4%
CCc1ccc(N2C(=O)CN(Cc3sccc3C)C2=S)cc1 | 7% | 51* | 21* | . | ?
O=c1c2c3c(sc2n(CCN2CCOCC2)c(=O)n1Cc1ccco1)CCCCC3 | ? | -2 | 3 | ? | 2.6µM*
SMILES | Pf growth 48h | Shiga inhibitor | Cycloheximide cs | NS1 inh | Pf growth 96h
COc1ccc(Oc2nnc(C)c3ccccc23)cc1 | . | 42 | 46* | -31% | 195%
COc1ccc(C2C(C(C)=O)=C(C)Nc3ncnn32)c(OC)c1OC (stereo not given) | -11% | -5 | 1 | 0% | -13%
COC(=O)CCC(C)N1CCC(Oc2ccc(C(=O)NCc3ccccn3)cc2)CC1 (stereo not given) | -5% | -3 | -1 | -22% | 75%
CCCC(=O)Nc1ccc2c(c1)Cc1ccccc1-2 | 61% | 119* | 28* | -30% | ?
CN(C)CC1CCCCC1C1(O)c2ccccc2CSc2sccc21 (stereo not given) | 9.3µM* | -34 | -7 | 12% | ?
C=CCN1C(=O)CSc2ccc(C(=O)NCc3cccs3)cc21 | 7% | 9 | -2 | . | ?
Cc1ccc(SCC(=O)NC2CC2)cc1 | 23% | 6 | 15 | 4% | 71%
C/C(=N/NC(=O)c1ccc(Br)o1)C(C)C | 10% | 79* | 30* | 7% | ?
Cc1cccnc1NC(=O)COc1ccc2oc3c(c2c1)CCCC3 | ? | 28* | 29* | -38% | ?
Nc1ccc(S(=O)(=O)NC(Cc2ccccc2)C(=O)O)cc1 (stereo not given) | 3% | -12 | -1 | 6% | -3%
CC(NC(=O)COC(=O)/C=C/c1ccco1)c1ccccc1 (stereo not given) | 11% | 9 | -5 | . | 21%
CSc1nc2ncc(C#N)cn2n1 | 22% | 10 | 1 | . | -24%
COc1ccc(C(=O)Nc2ccncc2)cc1OC | 1% | -21 | 18 | 2% | .
CCCc1nc(NCC2CCCO2)c2nnn(Cc3ccccc3)c2n1 (stereo not given) | 15µM* | -3 | -1 | 2% | 23%
Cc1nc2ccc(C(=O)N3CCN(Cc4ccccc4)CC3)cc2[nH]1 | 30% | -13 | 10 | -2% | 1%
Cc1cc(S(=O)(=O)N2CCCOC2CNC(=O)C(=O)NCCc2ccco2)ccc1F (stereo not given) | -12% | -5 | 6 | 9% | 8.3µM*
CCc1ccc(/C=C2\Oc3cc(OC(=O)N4CCOCC4)ccc3C2=O)cc1 | ? | -3 | -1 | 0% | 10µM*
Cc1ccc(-c2cc(-c3ccccc3)cc(-c3ccccc3)[n+]2-c2ccccc2C(=O)O)cc1 | 10µM* | . | . | . | 2.9µM*
CCCCCCCCCCCC(=O)[O][Sn]([CH2]CCC)([CH2]CCC)[O]C(=O)CCCCCCCCCCC | 5% | . | . | . | -2%
CCCNc1c(NS(=O)(=O)c2cccc(C#N)c2)c(=O)oc2ccccc12 | 12% | 2 | -3 | 1% | -19%
CCNc1ccc2noc3c2c1C(=O)c1ccccc1-3 | 35% | 21 | 17 | 16% | ?
Cc1cc(C)n(CC(O)COc2ccccc2C(=O)Nc2ccccc2)n1 (stereo not given) | 1.9µM* | -3 | -3 | -4% | ?
O=C1CSc2nc3ccccc3n21 | 35% | 19 | 21* | -7% | -7%
CC(C)N1C(=O)S/C(=C\c2ccc(-c3ccc(Cl)c(C(=O)O)c3)o2)C1=O | 116% | 153* | 76* | 17% | 158%
Cc1c(C(=O)NCc2ccccn2)sc2nc(-c3ccccc3)cn12 | -5% | 20* | 29* | -95% | ?
SMILES | Pf growth 48h | Shiga inhibitor | Cycloheximide cs | NS1 inh | Pf growth 96h
Cc1c(C(=O)Nc2ccccc2)sc2nc[nH]c(=O)c12 | 52% | -4 | 15* | 6% | ?
COc1ccc(N/C=C\C(=O)c2ccc3c(c2)OCO3)cc1 | 289% | 88* | 63* | -138% | .
O=C(CCC(=O)Nc1cccc([N+](=O)[O-])c1)N/N=C/c1cccs1 | 10% | 13 | 19 | 9% | ?
COc1ccc(C2CC(c3c(-c4ccccc4)c4cc(Cl)ccc4[nH]c3=O)=NN2C(=O)CCC(=O)O)cc1 (stereo not given) | ? | -5 | -1 | 18% | 13%
Cc1c([N+](=O)[O-])c2ccc(O)cc2n1-c1ccccc1 | -5% | 2 | -3 | 3% | ?
O=C(CCCc1nc2ccccc2s1)NCc1cccnc1 | 5% | -2 | 9 | . | -11%
